NPR2 activator – GC-B (human) receptor activation | P20594 | 370,000 compounds, 0.11% hits | HEK293-GC-B cells, CNP EC30, cGMP TR-FRET; 0% at EC30 CNP, 100% saturating CNP | activation, % at 10 µM;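 active = activation at 10 µM reaching about 35% in either raw or pattern-adjusted values, limit read from the data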
PLCg1 inh – PLC-gamma1 (human) inhibition, primary screen | 370,000 compounds, 0.84% hits | inhibition, % at 12.2 µM | P19174 | purified PLC-gamma1, fluorogenic substrate, fluorescence; in the data active = inhibition above about 9.5%
PLC-beta3 inh – inhibitors of human phospholipase C beta3; Q01970; Purified PLC-beta3, fluorogenic substrate, fluorescence; inhibition, % at 12.2 µM; 370,000 compounds, 0.18% hits; AID 720704
Target sequence (Q01970 whole entry, looked up): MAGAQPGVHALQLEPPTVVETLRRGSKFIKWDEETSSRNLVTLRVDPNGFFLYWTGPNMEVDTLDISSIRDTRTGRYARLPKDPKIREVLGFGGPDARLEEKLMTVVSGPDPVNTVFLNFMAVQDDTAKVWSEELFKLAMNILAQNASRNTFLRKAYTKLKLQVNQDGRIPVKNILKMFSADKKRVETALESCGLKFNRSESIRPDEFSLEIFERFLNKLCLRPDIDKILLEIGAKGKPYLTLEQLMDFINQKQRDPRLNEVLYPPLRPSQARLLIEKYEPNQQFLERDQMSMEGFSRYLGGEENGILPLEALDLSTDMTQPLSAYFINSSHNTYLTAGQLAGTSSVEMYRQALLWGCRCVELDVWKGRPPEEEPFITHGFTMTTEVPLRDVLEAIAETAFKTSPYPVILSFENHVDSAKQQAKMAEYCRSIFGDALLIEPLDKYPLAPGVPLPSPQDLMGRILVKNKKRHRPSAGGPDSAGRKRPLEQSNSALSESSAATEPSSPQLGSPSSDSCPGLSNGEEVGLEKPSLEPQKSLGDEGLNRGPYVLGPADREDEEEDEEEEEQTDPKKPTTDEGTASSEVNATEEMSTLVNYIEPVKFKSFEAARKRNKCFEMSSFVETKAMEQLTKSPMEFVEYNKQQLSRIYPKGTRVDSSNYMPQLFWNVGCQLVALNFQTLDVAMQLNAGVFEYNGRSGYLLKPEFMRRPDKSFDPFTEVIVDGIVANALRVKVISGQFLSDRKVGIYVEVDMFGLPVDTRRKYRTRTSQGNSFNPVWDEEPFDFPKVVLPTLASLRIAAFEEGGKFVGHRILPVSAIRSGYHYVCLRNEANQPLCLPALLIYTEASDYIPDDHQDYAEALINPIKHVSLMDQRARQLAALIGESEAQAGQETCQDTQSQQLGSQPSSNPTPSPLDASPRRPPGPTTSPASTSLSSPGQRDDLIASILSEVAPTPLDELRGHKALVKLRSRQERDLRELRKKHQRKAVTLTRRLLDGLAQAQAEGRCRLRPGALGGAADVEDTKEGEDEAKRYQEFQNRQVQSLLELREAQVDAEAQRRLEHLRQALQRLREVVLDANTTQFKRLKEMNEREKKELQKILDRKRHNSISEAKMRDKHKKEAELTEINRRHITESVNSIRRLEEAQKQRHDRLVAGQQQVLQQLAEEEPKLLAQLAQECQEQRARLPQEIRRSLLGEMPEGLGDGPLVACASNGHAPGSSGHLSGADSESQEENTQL
NPR1 activator – GC-A (human) enzyme activation; HEK293 GC-A cells, cGMP TR-FRET, EC30 ANP; 0% at EC30 ANP, 100% saturating ANP; P16066; 370,000 compounds, 0.14% hits; activation, % at 10 µM; in the data active = activation above about 40%
PLCg1 ctr – inhibits human PLC-gamma1 in PLC-beta3 counter-screen | shares compounds with PLCg1 inh | 3,300 compounds, 3.1% hits | purified PLC-gamma1, fluorogenic substrate, fluorescence | inhibition, % at 12.3 µM | AID 743258; in the data active = inhibition above about 9.5%
PLCbeta3 conf – confirmation of human PLC-beta3 inhibitors | shares compounds with PLCg1 inh | purified PLC-beta3, fluorogenic substrate fluorescence | inhibition, % at 12.3 µM | 3,300 compounds, 1% hits | AID 743261
Large screens that a line does not name were inactive (follow-up assays come after a bar, where shown). Sampled rows, rich in hits. Any-hit rate of the full collection: about 1.2%. Cut-off read from the data, not from the text of the source, unless noted: active = inhibition above about 11%; inactive = the rest.

COc1cc(CNCCN(C)C)c(Br)cc1OCC(=O)NCc1ccccc1	none
COc1ccc(-c2nn(Cc3ccccc3)cc2C(=O)N2CCN(c3ncccn3)CC2)cc1	none
NC(=NCCc1c[nH]c2ccccc12)NC(=O)c1ccc(Cl)cc1	PLCg1 inh 10.0 | PLCg1 ctr inactive | PLCbeta3 conf inactive
CCN1CCN(S(=O)(=O)c2cccc3nsnc23)CC1	PLC-beta3 inh 13 | PLCg1 ctr inactive | PLCbeta3 conf inactive
Cc1ccccc1Cn1c(=O)c2c(nc3n2CCN3Cc2ccco2)n(C)c1=O	PLCg1 inh 11 | PLCg1 ctr inactive | PLCbeta3 conf inactive
CCNCc1cc(OCC)c(OCC(=O)NCCc2ccccc2)cc1Cl	PLCg1 inh 11.9 | PLCg1 ctr inactive | PLCbeta3 conf inactive
CCOC(=O)CN(C(=O)Cn1nnc(-c2ccc(C)cc2)n1)C(CC)C(=O)NC1CCCC1 (stereo not drawn)	PLCg1 inh 13 | PLCg1 ctr inactive | PLCbeta3 conf inactive
CC(NC(=O)c1ccccc1Cl)C1CC2CCC1C2 (stereo not drawn)	none
CCOc1ccccc1NC(=O)NNC(=O)c1ccc2ccccc2c1	none
CCc1cccc(NC(=S)Nc2ccc(CN3CCOCC3)cc2)c1	PLCg1 inh 9.8 | PLCg1 ctr inactive | PLCbeta3 conf inactive
Cc1ccc(C(=O)NC(=S)NNC(=O)CCN2CCOCC2)cc1	PLCg1 inh 9.6 | PLCg1 ctr inactive | PLCbeta3 conf inactive
CCOc1cc(/C=C2\C(=O)N(CCC#N)N=C2C)ccc1OCC(N)=O	none
CCC(C)NC(=O)CSc1nc2c(sc3ccccc32)c(=O)n1CCCN1CCOCC1 (stereo not drawn)	PLCg1 inh 9.9 | PLCg1 ctr inactive | PLCbeta3 conf inactive
C#CCOCCOCCOCCNc1nc(N2CCN(C(=O)[C@H]([C@@H](C)O)n3cc(CCCCN)nn3)CC2)nc(N2CCN(C(=O)[C@H](C)n3cc(CCC(=O)O)nn3)CC2)n1	none
O=C(CSc1ccc(F)cc1)NC(=O)NCc1ccccc1	PLCg1 inh 10 | PLCg1 ctr inactive | PLCbeta3 conf inactive
O=C1CCCC(O)=C1N=Nc1ccc(C(=O)O)cc1	PLCg1 inh 12.8 | PLCg1 ctr inactive | PLCbeta3 conf inactive
CC(C)Cn1cnc2c(Sc3c([N+](=O)[O-])ncn3C)nc(N)nc21	PLCg1 inh 21.5, PLC-beta3 inh 11.6 | PLCg1 ctr inactive | PLCbeta3 conf inactive
CCCCn1nnnc1C(c1ccccc1)N1CCN(c2ncccn2)CC1 (stereo not drawn)	none
CCCS(=O)(=O)NC(=O)C1(C)CCN(C(=O)c2cc(C)oc2C)C1 (stereo not drawn)	none
Cc1noc(C)c1NC(=O)NC(c1ccccc1)c1ccccc1	PLCg1 inh 10 | PLCg1 ctr inactive | PLCbeta3 conf inactive
CCOC(=O)CSc1nc2ccccc2c(=O)n1CC1CCCC1	none
COc1ccc(-c2cc(C#N)nc(Oc3ccc(Cl)cc3)n2)cc1	none
S=C(NCc1ccco1)Nc1cc(-c2ccccc2)[nH]n1	PLCg1 inh 9.6 | PLCg1 ctr inactive | PLCbeta3 conf inactive
CCOc1ccc(C(=O)c2cc([N+](=O)[O-])ccc2Cl)cc1	PLCg1 inh 12.7, PLC-beta3 inh 15.5 | PLCg1 ctr inactive | PLCbeta3 conf inactive
CC(NC(=O)c1ccc([N+](=O)[O-])cc1Cl)C1CC2CCC1C2 (stereo not drawn)	PLCg1 inh 11 | PLCg1 ctr inactive | PLCbeta3 conf inactive
CCCC(=O)OCC(=O)Nc1ccc(N=Nc2ccccc2)cc1	PLCg1 inh 9.6 | PLCg1 ctr inactive | PLCbeta3 conf inactive
O=C(C(=Cc1ccccc1)c1ccccc1)c1ccccc1	none
COC(=O)c1cccc(NC(=O)Nc2ccc(Cl)cc2Cl)c1	PLCg1 inh 9.9 | PLCg1 ctr inactive | PLCbeta3 conf inactive
Clc1ccc(SCCOCCN2CCOCC2)cc1	none
Cc1ccc(CSC2=Nc3ccccc3C3=NC(CC(=O)NCc4ccco4)C(=O)N23)cc1 (stereo not drawn)	none
CN(C)c1nc(Nc2ccccc2)nc(Oc2ccc(=O)[nH]n2)n1	none
CCN(CC(=O)Nc1ccc(NC(C)=O)cc1)C(=O)/C=C/c1cn(Cc2ccccc2)nc1-c1cccnc1	none
Cc1cccn2cc(CCNC(=O)c3ccco3)nc12	none
COc1cccc(C(c2c(C)[nH]n(-c3ccccc3)c2=O)c2c(C)[nH]n(-c3ccccc3)c2=O)c1O	PLCg1 inh 25 | PLCg1 ctr inactive | PLCbeta3 conf inactive
CCCCNC(=O)CSc1nc2ccccc2c(=O)n1CC1COc2ccccc2O1 (stereo not drawn)	PLCg1 inh 13 | PLCg1 ctr inactive | PLCbeta3 conf inactive
Cc1ccnc(NC(=O)c2cccc(S(=O)(=O)N3CCOCC3)c2)c1	none
COc1ccc2c(c1)O[C@@]1(CCCC[C@@H]1C)CC2=O	none
Cc1ccc(NC(=S)N2CCN(c3ccccn3)CC2)cc1C	PLCg1 inh 11 | PLCg1 ctr inactive | PLCbeta3 conf inactive
Cc1ccc(C(=O)OCC(=O)Nc2ccccc2C(F)(F)F)cc1S(=O)(=O)N1CCCCC1	PLCg1 inh 9.8 | PLCg1 ctr inactive | PLCbeta3 conf inactive
Cc1ccc(CNC(=O)CN(c2cccc([N+](=O)[O-])c2)S(C)(=O)=O)cc1	PLCg1 inh 11 | PLCg1 ctr inactive | PLCbeta3 conf inactive
CCN(C(=O)c1cc(OC)c(OC)c(OC)c1)C1CCCCC1	none
CN(C)C(CNC(=O)c1c(F)cccc1Cl)c1ccco1 (stereo not drawn)	PLCg1 inh 11 | PLCg1 ctr inactive | PLCbeta3 conf inactive
C=CCOc1c(Cl)cc(C(=S)N2CCCC2)cc1OCC	none
CC(=O)c1ccc(N2CCN(C(=O)c3ccc(Br)cc3)CC2)c(F)c1	PLC-beta3 inh 12 | PLCg1 ctr inactive | PLCbeta3 conf inactive
CCCn1nc(NS(=O)(=O)c2ccccc2[N+](=O)[O-])c2cc3ccccc3nc21	none
CC(c1nccs1)N(C)C(=O)CCc1nnc(CCc2ccccc2)o1 (stereo not drawn)	PLCg1 inh 12 | PLCg1 ctr inactive | PLCbeta3 conf inactive
O=C1c2ccsc2SCCN1Cc1cccc(Cl)c1	none
O=C(NC(NNc1ccc([N+](=O)[O-])cc1)(C(F)(F)F)C(F)(F)F)c1ccc(Cl)cc1	none
COc1ccc(CNC(=O)C2CCN(S(=O)(=O)c3cccc4nsnc34)CC2)cc1	PLCg1 inh 11 | PLCg1 ctr inactive | PLCbeta3 conf inactive

High-throughput results from PubChem.
